Data reported in PubChem BioAssay.
“And” between values parts separate entries of the source, which are not always exact repeats. Equal values may be shown once. The source made the active and inactive calls. No rule for the calls is given here.

What follows are compounds tested on Aerobactin synthetase IucA (Klebsiella pneumoniae, hypervirulent) (assay: IucA enzyme inhibition, biochemical, LOPAC library, absorbance readout (AID 1346212;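 also: 100% = no compound wells and 0% = no enzyme wells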)). Conditions: IucA enzyme assay, absorbance (OD) readout; stronger effect = lower value;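 tested at 8 µM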.
With `COCc1nc2c([nH]1)c(=O)n(C)c(=O)n2CC(C)C` the remaining activity was 112% (inactive). With `COC(=O)[C@@H](N)Cc1ccc(O)c(O)c1` the remaining activity was 107% (inactive). In the case of `CCN(CC)CCOC(=O)c1cc(Cl)c(N)cc1OC`, the remaining activity is reported as 103% (inactive). In the case of `N[C@@H](CC(=O)O)C(=O)O`, the remaining activity is reported as 111% (inactive). In the case of `CC[C@H](NC(=O)c1c(C)c(-c2ccccc2)nc2ccccc12)c1ccccc1`, the remaining activity is reported as 114% (inactive). With `CC(C)NC[C@H](O)c1ccc(O)c(O)c1` the remaining activity was 108% (inactive) and 104% (inactive). For `CCCCCCCCCCCCCCCCCCOC[C@H](COP(=O)([O-])OCC[N+](C)(C)C)OC`, the remaining activity was 119% (inactive). With `Nc1ccn([C@@H]2O[C@H](CO)[C@@H](O)[C@@H]2O)c(=O)n1` the remaining activity was 119% (inactive). In the case of `OC(CN1CCN(c2cccc(Cl)c2)CC1)C(c1ccccc1)c1ccccc1` (stereo unspecified), the remaining activity is reported as 114% (inactive). `Nc1ccc(-c2nc3ccc(-c4nc5ccc(N)cc5[nH]4)cc3[nH]2)cc1` was tested, and the remaining activity was 114% (inactive). With `CC(C)NC[C@@H](O)c1ccc(O)c(O)c1` the remaining activity was 119% (inactive). For `Nc1nc2ccc(OC(F)(F)F)cc2s1`, the remaining activity was 98.9% (inactive). In the case of `COc1cc(C(=O)OCCCN2CCCN(CCCOC(=O)c3cc(OC)c(OC)c(OC)c3)CC2)cc(OC)c1OC`, the remaining activity is reported as 116% (inactive). For `CC(C)(C)[C@]1(O)CCN2C[C@H]3c4ccccc4CCc4cccc(c43)[C@@H]2C1`, the remaining activity was 105% (inactive). `N#C/C(=C\c1ccc(O)c(O)c1)C(=O)NCCCNC(=O)/C(C#N)=C/c1ccc(O)c(O)c1` was tested, and the remaining activity was 98.2% (inactive). With `COc1cc(OC)c(/C=C2/C(=O)Nc3ccccc32)c(OC)c1` the remaining activity was 99.3% (inactive).
